# The list is not random: actives were taken first. Their share in the collection is about 2.3%.
# HTR1E agonist = agonists of human 5-HT1E serotonin receptor; activation, % at 6 µM; CHO 5-HT1E Ga15 NFAT-bla reporter, FRET; 0% DMSO wells, 100% control agonist wells; P28566; 0.69% of 65,000 active;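 active = activation above a set limit, the screen-wide mean activation plus 3 SD, cut at about 8.5% in these data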
# Target sequence (P28566 whole entry, looked up): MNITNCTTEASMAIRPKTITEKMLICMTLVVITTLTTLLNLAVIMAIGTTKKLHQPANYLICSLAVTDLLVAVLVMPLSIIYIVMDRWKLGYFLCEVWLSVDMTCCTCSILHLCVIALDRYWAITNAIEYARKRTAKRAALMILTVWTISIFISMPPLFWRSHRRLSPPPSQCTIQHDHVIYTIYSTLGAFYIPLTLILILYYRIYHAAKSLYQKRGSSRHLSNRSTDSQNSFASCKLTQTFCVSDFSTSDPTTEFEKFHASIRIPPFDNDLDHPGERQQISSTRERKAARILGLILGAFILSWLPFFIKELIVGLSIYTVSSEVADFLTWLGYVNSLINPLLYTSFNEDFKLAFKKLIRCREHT
# Htt clearance = mutant huntingtin protein clearance | HeLa Exon1htt(103Q)mCFP, aggregate imaging; zero = plate's median compound well | inhibition, % at 1.5 µM | 0.42% of 47,000 active | AID 853;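 active = inhibition of aggregate fluorescence above about 70%, also judged a hit by eye on the cell image, limit read from the data, passing the limit was not always enough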;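 note: cells exposed to compound for three days before fixation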
# 5HT1E antag = 5-HT1E (human) receptor antagonism. CHO 5-HT1E Ga15 NFAT-bla reporter, FRET, antagonist. inhibition, % at 6 µM. 0.99% of 65,000 active;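 active = inhibition above a set limit, the mean inhibition across every tested compound plus 3 SD, cut at about 29% in these data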;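 note: signal is the 460 over 535 nm emission ratio of beta-lactamase substrate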
# 5HT1a ag = 5-HT1a (human) receptor agonism | P08908 | activation, % at 10 µM | CHO 5-HT1a Ga15 NFAT-bla reporter, FRET ratio; 0% basal, 100% maximal reference agonist | 0.56% of 65,000 active;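 active = activation above the screen-wide mean activation plus 3 SD, cut at about 19% in these data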
# 5HT1a antag = antagonists of human 5-HT1a serotonin receptor. P08908. CHO 5-HT1a Ga15 NFAT-bla reporter, antagonist mode. inhibition, % at 10 µM. 0.68% of 62,000 active. AID 612;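 active = inhibition above the mean of all tested compounds plus 3 SD, cut at about 43% in these data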;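 note: receptor stimulated by 5-CT agonist at 100 nM near EC80; beta-lactamase reporter measured by ratiometric fluorescence of a cleavable substrate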
# A number is an active result; – = inactive; · = not tested or not shown.
SMILES,HTR1E agonist,Htt clearance,5HT1E antag,5HT1a ag,5HT1a antag
COc1ccccc1N1CCN(CCCNC(=O)Nc2ccccc2C)CC1,–,·,–,–,82
Cc1cccc(N2CCN(C(=O)c3ccc(Cl)c(S(=O)(=O)NCc4ccco4)c3)CC2)c1C,16,·,–,–,–
O=C1c2ccccc2C(=O)N1CC1CCCO1 (stereo unspecified),·,–,·,·,·
COc1cccc(OC)c1OCC(O)CN1CCN(c2ccccc2)CC1 (stereo unspecified),–,·,–,–,45
Cc1cc(=O)oc2cc(OCC(=O)N3CCCC(C)C3)ccc12 (stereo unspecified),–,·,–,–,–
CN(C)S(=O)(=O)c1ccc(NC(=O)c2cc3ccccc3o2)cc1,–,–,–,21,–
Cc1noc(C)c1COC(=O)c1cc(=O)[nH]c2ccccc12,–,–,–,–,–
Cc1[nH]c2ccc(Br)cc2c(=O)c1CN1CCCCC1,–,·,–,104,–
CN1CCN(c2nc(N3CCN(c4ccccc4)CC3)ncc2F)CC1,35,–,–,–,–
COc1ccccc1N1CCN(CC(=O)Nc2cc(F)ccc2C)CC1,–,·,–,–,43
CCN1CCN(C(C)C(=O)Nc2c(C)n(C)n(-c3ccccc3)c2=O)CC1 (stereo unspecified),·,–,·,·,·
CCOC(=O)C1CCN(CC(=O)Nc2c(C(=O)OC)[nH]c3ccc(Cl)cc23)CC1,–,–,28.7,–,–
CCOc1ccc(NC(=O)c2ccccc2OC)cc1,–,–,–,–,–
CCc1nn(C(C)C(=O)Nc2cccc(C)c2C)c(=O)c2cc3occc3n12 (stereo unspecified),–,·,–,–,–
Cc1cc(C#N)c(C)n1-c1cc(C(F)(F)F)ccc1N1CCOCC1,–,·,–,–,43
CNc1nc(SCc2ccccc2)nc(N2CCOCC2)n1,–,–,33,–,–
CCOc1ccc(-c2n[nH]c(C)c2Oc2ccc(OC)cc2)c(O)c1,–,–,–,–,–
Nc1nonc1/C(=N/O)N1CCCC1,–,–,–,130,–
CC1(C)CC(=O)C(C(C2=C(O)CC(C)(C)CC2=O)c2cccc(O)c2)C(=O)C1 (stereo unspecified),–,·,–,–,–
O=C(NCCCN1CCCC1)c1cccc(N2CCCC2=O)c1,–,–,–,–,–
CC(C)CC(=O)O/N=C1\C(=O)N(Cc2ccc(Cl)cc2)c2ccc([N+](=O)[O-])cc21,·,–,·,·,·
c1ccc(N2CCN(c3ncccn3)CC2)cc1,·,–,·,·,·
COc1cc(CN2CCN(c3cccc(C)c3C)CC2)cc(OC)c1O,57,·,–,–,–
CCN(CC)S(=O)(=O)c1ccc(Nc2cc(C)nc3ncnn23)cc1,–,–,–,–,–
COc1ccccc1NC(=O)CN(c1ccc(C)cc1)S(=O)(=O)c1c(C)n[nH]c1C,–,–,–,–,63
SMILES,HTR1E agonist,Htt clearance,5HT1E antag,5HT1a ag,5HT1a antag
COCCOC(=O)C1=C(C)Nc2ncnn2C1c1ccccc1 (stereo unspecified),–,·,–,–,–
Brc1ccccc1C1=Nn2c(nnc2-c2ccccc2)SC1,–,·,32.8,–,–
Cc1cc(C(=O)COc2ncnc3sccc23)c(C)n1C1CC1,–,–,–,19,–
N=c1c(C(=O)NCc2ccco2)cc2c(=O)n3ccccc3nc2n1Cc1ccccc1,–,·,–,–,–
COc1ccccc1N1CCN(CCCC(=O)c2ccc(F)cc2)CC1,–,–,–,–,93
CCN(CC)C(=O)Cn1nc(C)c2ccccc2c1=O,·,–,·,·,·
COc1cc(OC)c(OC)cc1CNC1CCCCCC1,–,–,–,33,–
O=C1CSC(c2ccccc2F)N1c1cc(Cl)ccc1O (stereo unspecified),–,·,30,–,–
CCn1c(COc2ccc3c(c2)OCO3)nnc1SCC(=O)c1ccccc1,–,–,–,–,–
CCc1c(C)nc2ncnn2c1N1CCC(C(=O)Nc2cccc(C(C)=O)c2)CC1,–,–,–,–,–
O=S(=O)(NC1CC2CCC1C2)c1ccc(Br)s1 (stereo unspecified),–,–,–,–,–
CN(C)c1cc(-c2ccccc2)nc(N)n1,–,·,–,–,–
O=C(Nc1ccc(Cl)cc1)OCCn1nnnc1C(c1ccccc1Cl)N1CCOCC1 (stereo unspecified),·,–,·,·,·
CCC(=O)N1CCc2cc(S(=O)(=O)NCCCN3CCN(Cc4ccccc4)CC3)ccc21,–,·,–,–,–
O=C1c2ccccc2C(O)N1Cc1ccco1 (stereo unspecified),–,·,–,–,–
CN1CCN(c2nc(-c3cccnc3)nc3ccccc23)CC1,42,–,–,–,–
CCOC(=O)c1sc(NC(=O)CSc2n[nH]c(-c3ccc(Cl)cc3Cl)n2)c(C#N)c1C,·,–,·,·,·
Cc1ccc(C2CC(=O)Nc3cc4c(cc32)OCO4)o1 (stereo unspecified),·,–,·,·,·
CCc1nc(NCc2ccco2)c2oc3ccccc3c2n1,–,–,34,–,–
Cn1c(=O)c2c(nc(Oc3ccc4c(c3)OCO4)n2Cc2ccc(F)cc2)n(C)c1=O,–,·,–,–,·
CC(C)CN(C(=O)c1ccc(=O)n(C)n1)c1nc2ccccc2s1,–,–,–,–,–
COc1ccc(N2CCN(CC(O)COc3ccc4c(c3)CCC4)CC2)cc1 (stereo unspecified),·,–,·,·,·
O=C1N2c3ccccc3CCc3cccc(c32)C1(O)C(F)(F)F (stereo unspecified),–,·,29.0,–,–
CCCNC(=O)Nc1cc(C)on1,–,–,–,257,–
CCOc1cc(CO)c(Br)cc1OCC(=O)O,·,–,·,·,·
SMILES,HTR1E agonist,Htt clearance,5HT1E antag,5HT1a ag,5HT1a antag
COc1ccc2c(OC)cc(-c3ccccc3)nc2c1,·,–,·,·,·
O=C(Nc1cccc(-c2nc3ccccc3[nH]2)c1)c1cccc(NC(=O)c2ccco2)c1,–,·,43,–,–
COc1ccc(C2C=C(c3ccc(Br)s3)Nc3ncnn32)cc1OC (stereo unspecified),–,·,34,–,–
CCOc1ccccc1N1CCN(Cc2ccc(OC)c(OC)c2OC)CC1,17,·,–,–,80
Cc1ccc(S(=O)(=O)Nc2ccnc3ccccc23)cc1,·,–,·,·,·
Cc1ccc(CNC(=O)c2cc3c(=O)n4ccccc4nc3n(Cc3ccco3)c2=N)cc1,–,·,–,–,·
COc1cc2c(cc1OC)CN(C(=O)Cc1ccc(OC)c(S(=O)(=O)N3CCOCC3)c1)CC2,25,–,–,–,–
